This is part of a sample that, as a whole, favours compounds with a hit. Of some 79,000 tested, about 15% had one in any assay. Values without a mark were called inactive. Activity calls are given as the source filed them. Rule as the data show it: active = growth inhibition above about 70%; inactive = the rest.
What was measured:
[1] = NCI Yeast Anticancer Drug Screen. Data for the rad50 strain (AID 155);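 also: 0% = growth of vehicle-only cultures of the same strain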; conditions: S. cerevisiae rad50 strain growth inhibition; at 50.0 µM; active compounds read high
How it was run: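 Compounds were tested on a yeast strain with an engineered DNA damage repair alteration; the reported value is growth inhibition normalised to vehicle treatment.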

[2] = NCI Yeast Anticancer Drug Screen. Data for the mec2-1 strain (AID 157); conditions: S. cerevisiae mec2-1 strain, at 50.0 µM, active compounds read high
How it was run: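 Yeast mec2-1 mutant treated with compound. Readout: growth inhibition vs vehicle controls.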

[3] = NCI Yeast Anticancer Drug Screen. Data for the sgs1 mgt1 strain (AID 161);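 also: 0% = growth of cultures given vehicle only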; conditions: S. cerevisiae sgs1 mgt1 strain, at 50.0 µM, active compounds read high
How it was run: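 Read-out: growth inhibition vs vehicle controls. Cells: mutant yeast strain deficient in DNA damage repair.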

[4] = NCI Yeast Anticancer Drug Screen. Data for the cln2 rad14 strain (AID 165);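 also: 0% = growth equal to vehicle treated cultures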; conditions: S. cerevisiae cln2 rad14 strain, at 50.0 µM, active compounds read high
How it was run: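 cln2 rad14 yeast strain; compound exposure; growth inhibition read vs vehicle controls.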

[5] = NCI Yeast Anticancer Drug Screen. Data for the bub3 strain (AID 167); conditions: S. cerevisiae bub3 mutant strain, at 50.0 µM, active compounds read high
How it was run: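 Growth of a checkpoint-deficient yeast mutant is measured after compound exposure. Values represent inhibition relative to vehicle.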

[6] = NCI Yeast Anticancer Drug Screen. Data for the mlh1 rad18 strain (AID 175); conditions: S. cerevisiae mlh1 rad18 strain growth inhibition; at 50.0 µM; active compounds read high
How it was run: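 Yeast w/ defined DNA-repair lesions; compound exposure; growth vs vehicle controls → % inhibition.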

Molecule `CC(C)CC(NC(=O)CF)C(=O)O` (configuration not stated) has a growth inhibition [1] of 3.45%, a growth inhibition [2] of 0.05% and a growth inhibition [3] of -4.7%. For the same molecule, the growth inhibition [4] was 1.4%, the growth inhibition [5] was 4.05% and the growth inhibition [6] was -3.05%.
`CN1CN(c2ccccc2)C2(CCN(CCCCCCF)CC2)C1=O` showed a growth inhibition [1] of -5.55%, a growth inhibition [2] of -15.9% and a growth inhibition [3] of -19.4%. The growth inhibition [4] was -0.15%, the growth inhibition [5] was -5.95% and the growth inhibition [6] was 16.4%.
In the case of `O=[As](O)(O[As](=O)(O)c1ccccc1)c1ccccc1`, the growth inhibition [1] was 24.4%, the growth inhibition [2] was 18.1% and the growth inhibition [3] was 17.1%. The growth inhibition [4] was 5%, the growth inhibition [5] was -0.05% and the growth inhibition [6] was 28.5%.
Molecule `NNC(=O)Nc1ccc([N+](=O)[O-])cc1[N+](=O)[O-]` has a growth inhibition [1] of 63.8%, a growth inhibition [2] of 0% and a growth inhibition [3] of 34.7%. For the same molecule, the growth inhibition [4] was 20.2%, the growth inhibition [5] was 38.4% and the growth inhibition [6] was 20.5%.
`O=NNc1ncc([N+](=O)[O-])cn1` showed a growth inhibition [1] of -1.05%, a growth inhibition [2] of 5.35% and a growth inhibition [3] of -5.9%. It also gave a growth inhibition [4] of -23.4%, a growth inhibition [5] of -5% and a growth inhibition [6] of -8.4%.
`c1ccc(CC2NC(Cc3ccccc3)N3C(Cc4ccccc4)N23)cc1` (configuration not stated) showed a growth inhibition [1] of -2.65%, a growth inhibition [2] of 1.9% and a growth inhibition [3] of 0.9%. The growth inhibition [4] was -6.25%, the growth inhibition [5] was 9% and the growth inhibition [6] was 3.45%.
Molecule `CN(C)P1(N(C)C)=NP(c2ccccc2)(c2ccccc2)=NP(N(C)C)(N(C)C)=N1` has a growth inhibition [1] of 13.3%, a growth inhibition [2] of 20.9% and a growth inhibition [3] of 47.5%. For the same molecule, the growth inhibition [4] was 24.2%, the growth inhibition [5] was 1.9% and the growth inhibition [6] was 48.2%.
For `Cc1nc2ccccc2c(=O)n1-c1ccccc1F`, the growth inhibition [1] was -10.6%, the growth inhibition [2] was -30.2% and the growth inhibition [3] was -19.8%. For the same molecule, the growth inhibition [4] was 4.8%, the growth inhibition [5] was -20.9% and the growth inhibition [6] was -29.8%.
Molecule `CN(C)C1=C(N2CC2)C(=O)C(N(C)C)=C(N2CC2)C1=O` has a growth inhibition [1] of 17.2%, a growth inhibition [2] of 9.9% and a growth inhibition [3] of 14.6%. It also gave a growth inhibition [4] of 9.3%, a growth inhibition [5] of 1% and a growth inhibition [6] of 23.7%.
For `[Cl][Pt]([Cl])[Cl].[NH-]C1CN2CCC1CC2` (configuration not stated), the growth inhibition [1] was 19.9%, the growth inhibition [2] was 19.4% and the growth inhibition [3] was -13.8%. The growth inhibition [4] was 22.4%, the growth inhibition [5] was 2.2% and the growth inhibition [6] was -7.55%.
Molecule `CC(C)(C)C1=C(Br)C(Br)(C(C)(C)C)OP1(=O)c1ccccc1` (configuration not stated) has a growth inhibition [1] of 7.9%, a growth inhibition [2] of 8.55% and a growth inhibition [3] of -22.9%. It also gave a growth inhibition [4] of 5.75%, a growth inhibition [5] of -5% and a growth inhibition [6] of -27.5%.
In the case of `N.N.N.N.N.[Co+3].[I-].[N-]=[N+]=[N-]`, the growth inhibition [1] was -0.25%, the growth inhibition [2] was 32.8% and the growth inhibition [3] was -25.4%. For the same molecule, the growth inhibition [4] was 20.4%, the growth inhibition [5] was -6.05% and the growth inhibition [6] was -9.05%.
`COc1ccc2c(c1)C1(C)CCN(C)CC(C1)C2O` (configuration not stated) showed a growth inhibition [1] of 47.2%, a growth inhibition [2] of 13.6% and a growth inhibition [3] of 15.6%. It also gave a growth inhibition [4] of 22.9%, a growth inhibition [5] of -1% and a growth inhibition [6] of 23.2%.
Work on `CN(N=O)C(=O)ON1C(=O)CCC1=O` yielded a growth inhibition [1] of 9.65%, a growth inhibition [2] of 7.55% and a growth inhibition [3] of 11.3%. The growth inhibition [4] was 12.4%, the growth inhibition [5] was 18.8% and the growth inhibition [6] was 8.75%.
`C1=CC2C=CC(C=C1)[PH+]2c1ccccc1.[C-]#[O+].[C-]#[O+].[C-]#[O+].[C-]#[O+].[C-]#[O+].[Cr]` (configuration not stated) gave a growth inhibition [1] of -30.4%, a growth inhibition [2] of 2.1% and a growth inhibition [3] of -9.25%. The growth inhibition [4] was 21.4%, the growth inhibition [5] was -2.15% and the growth inhibition [6] was -9.35%.
Molecule `Nc1cccc2ccccc12` has a growth inhibition [1] of 17.1%, a growth inhibition [2] of -9.95% and a growth inhibition [3] of 6.65%. The growth inhibition [4] was -28.9%, the growth inhibition [5] was 19.2% and the growth inhibition [6] was 4.4%.
For `Cc1cc(=O)oc2cc(OC(=O)N(C)C)c(Cl)cc12`, the growth inhibition [1] was -0.5%, the growth inhibition [2] was -11.3% and the growth inhibition [3] was 17.4%. The growth inhibition [4] was 24.4%, the growth inhibition [5] was 18.2% and the growth inhibition [6] was 10.3%.
For `Cc1ccc(C(=O)O[C@H](C(=O)O)[C@H](OC(=O)c2ccc(C)cc2)C(=O)O)cc1`, the growth inhibition [1] was 18.1%, the growth inhibition [2] was -4.05% and the growth inhibition [3] was -19.6%. The growth inhibition [4] was 10.4%, the growth inhibition [5] was 2.6% and the growth inhibition [6] was -11.1%.
For `C=C[CH2][Sn]([CH2]C=C)([CH2]CCC)[CH2]CCC`, the growth inhibition [1] was 99.4% (active), the growth inhibition [2] was 99.5% (active) and the growth inhibition [3] was 99.6% (active). For the same molecule, the growth inhibition [4] was 99.2% (active), the growth inhibition [5] was 99.5% (active) and the growth inhibition [6] was 99.4% (active).
`CNC(Cc1ccccc1)c1ccc(O)c(OC)c1` (configuration not stated) showed a growth inhibition [1] of -0.5%, a growth inhibition [2] of -15.6% and a growth inhibition [3] of -7.35%. It also gave a growth inhibition [4] of -35%, a growth inhibition [5] of 5.05% and a growth inhibition [6] of 0.75%.
Molecule `CCOC(=O)C(O)(c1ccccc1)c1ccccc1` has a growth inhibition [1] of 2.05%, a growth inhibition [2] of -5.95% and a growth inhibition [3] of 6.85%. The growth inhibition [4] was 16.8%, the growth inhibition [5] was -3.35% and the growth inhibition [6] was 31%.
For `CCOP(=O)(O)C1CCCC(C)[N-]1.CCOP(=O)(O)C1CCCC(C)[N-]1.[Cu+2]` (configuration not stated), the growth inhibition [1] was 49.4%, the growth inhibition [2] was 33.6% and the growth inhibition [3] was 31.7%. The growth inhibition [4] was 45.2%, the growth inhibition [5] was 2.9% and the growth inhibition [6] was 26.6%.
In the case of `O=C(c1ccccc1)N1CC1`, the growth inhibition [1] was 6.1%, the growth inhibition [2] was 33.9% and the growth inhibition [3] was -22.1%. It also gave a growth inhibition [4] of 35.5%, a growth inhibition [5] of -3.8% and a growth inhibition [6] of 0.35%.
With `CC(=O)CC(C)=O.CC(=O)CC(C)=O.CC(=O)CC(C)=O.CC(=O)CC(C)=O.[Zr]` the growth inhibition [1] was 7.2%, the growth inhibition [2] was 28.6% and the growth inhibition [3] was 10.4%. It also gave a growth inhibition [4] of 29.6%, a growth inhibition [5] of 38.6% and a growth inhibition [6] of 30.1%.
For `CN(CCC(=O)O)C1=Nc2ccc(Cl)cc2C(c2ccccc2)=[N+]([O-])C1`, the growth inhibition [1] was 1.75%, the growth inhibition [2] was 6.15% and the growth inhibition [3] was -14.2%. For the same molecule, the growth inhibition [4] was -1.4%, the growth inhibition [5] was 16.2% and the growth inhibition [6] was 6.85%.
Work on `CCC(=O)C(c1ccccc1)(c1ccccc1)C(C)CN(C)C` (configuration not stated) yielded a growth inhibition [1] of -8.7%, a growth inhibition [2] of -9.2% and a growth inhibition [3] of 9.35%. The growth inhibition [4] was -5.55%, the growth inhibition [5] was -4.9% and the growth inhibition [6] was -6.35%.
`S=P(NCc1cccc(CNP(=S)(N2CC2)N2CC2)c1)(N1CC1)N1CC1` showed a growth inhibition [1] of 24.4%, a growth inhibition [2] of -0.2% and a growth inhibition [3] of 16.2%. For the same molecule, the growth inhibition [4] was 7.8%, the growth inhibition [5] was -1.6% and the growth inhibition [6] was 9.4%.
`Cc1c[nH]cn1.Cc1c[nH]cn1.Cc1c[nH]cn1.Cc1c[nH]cn1.Cc1c[nH]cn1.Cc1c[nH]cn1.N#CS.[Mn+2]` gave a growth inhibition [1] of 6.1%, a growth inhibition [2] of 4.3% and a growth inhibition [3] of 4.35%. The growth inhibition [4] was -4.8%, the growth inhibition [5] was 4.1% and the growth inhibition [6] was 5.05%.
For `C/C(CCl)=N\NC1=NC2(CCCCC2)P(=O)(NNc2ncccn2)S1` (configuration not stated), the growth inhibition [1] was 3.7%, the growth inhibition [2] was 12% and the growth inhibition [3] was 19.9%. The growth inhibition [4] was -0.5%, the growth inhibition [5] was 6.3% and the growth inhibition [6] was 15.2%.
In the case of `CC(Oc1ccc([N+](=O)[O-])cc1Cl)C(=O)Nc1ccc(S(=O)(=O)F)cc1` (configuration not stated), the growth inhibition [1] was -12.8%, the growth inhibition [2] was -14.4% and the growth inhibition [3] was -9.4%. It also gave a growth inhibition [4] of 4%, a growth inhibition [5] of 0.2% and a growth inhibition [6] of -12.6%.
Work on `COC1CC2C=CC3C4OC2(/C(C)=C/C(C)C(C(C)O)OC1=O)C3C(O)C(C)C4OC(=O)c1ccc[nH]1` (configuration not stated) yielded a growth inhibition [1] of 14.7%, a growth inhibition [2] of 6.35% and a growth inhibition [3] of 13.3%. For the same molecule, the growth inhibition [4] was 10.7%, the growth inhibition [5] was -2.85% and the growth inhibition [6] was 14.1%.
`CC(C)(C)c1cc2c(=O)o[s+]3oc(=O)c(c1)c23` showed a growth inhibition [1] of 10.2%, a growth inhibition [2] of -8.75% and a growth inhibition [3] of 6.75%. It also gave a growth inhibition [4] of 1.35%, a growth inhibition [5] of 6.15% and a growth inhibition [6] of 14.8%.
`N.N.N.N.O=N[O-].O=N[O-].[Cl-].[Co+3]` showed a growth inhibition [1] of 4.25%, a growth inhibition [2] of 16.1% and a growth inhibition [3] of 2.55%. It also gave a growth inhibition [4] of 36.1%, a growth inhibition [5] of 7.25% and a growth inhibition [6] of 0.2%.
For `CCC(Br)(CC)C(=O)NC(N)=O`, the growth inhibition [1] was 13.1%, the growth inhibition [2] was -23.8% and the growth inhibition [3] was -13.9%. For the same molecule, the growth inhibition [4] was -16.4%, the growth inhibition [5] was -10.8% and the growth inhibition [6] was -6.05%.
In the case of `O=N[O-].O=N[O-].[NH2-].[NH2-].[NH2-].[NH2-].[Ni]`, the growth inhibition [1] was 0.55%, the growth inhibition [2] was 7% and the growth inhibition [3] was 19.6%. For the same molecule, the growth inhibition [4] was -48.7%, the growth inhibition [5] was -14.8% and the growth inhibition [6] was 13.3%.
`CCCCCCCCCCOP(OCCCCCCCCCC)Oc1ccccc1` gave a growth inhibition [1] of 47.1%, a growth inhibition [2] of -4.9% and a growth inhibition [3] of 2.1%. The growth inhibition [4] was 10.5%, the growth inhibition [5] was 0.45% and the growth inhibition [6] was 7.45%.
With `CC(=O)Nc1nc2c(ncn2C2OCC(OC(C)=O)C(OC(C)=O)C2OC(C)=O)c(=O)[nH]1` (configuration not stated) (tested in a mixture with another compound) the growth inhibition [1] was 4.1%, the growth inhibition [2] was -4.35% and the growth inhibition [3] was 2.65%. The growth inhibition [4] was -6.9%, the growth inhibition [5] was 6.1% and the growth inhibition [6] was 6.95%.
